Assay outcomes (PubChem BioAssay)
Compounds with a hit are over-represented: about 3.8% of the library has one in this group of screens.
HSF1 inhib: HSF1 inhibition; activity change, negative = inhibition, % at 7.5 µM (by protocol); AID 2098; hit rate 0.77% among 300,000; NIH3T3-HGL HSE-luciferase, MG132-induced, luminescence 8 h; stronger effect = lower value;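 active = more than half of replicate wells show activity change below -50%, luminescence cut by over half; inconclusive = some wells, but at most half, below -50%; inactive = no replicate well below -50%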;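 also: luciferase reports HSF-1 transcriptional activity via heat shock element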
HSF1 activator: increases HSF-1 driven luciferase reporter signal; NIH3T3-HGL HSF-1 luciferase reporter, MG132, 8 h; 100% = twice DMSO control signal; activation, % at 9 µM; hit rate 1.7% among 300,000;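 active = mean replicate activation of at least 50% with a set share of replicates each reaching 50%; inconclusive = only one of those two conditions met; inactive = mean below 50% and too few replicates reaching it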
NALP1 yeast inh: NALP1 inhibition; S. cerevisiae NALP1/ASC/caspase-1 growth, X-gal OD620, 72 h; inhibition, % at 10 µM; hit rate 0.61% among 280,000; AID 2071; in the data active = inhibition mostly above about 24%, no sharp cut-off; inactive = mostly below about 32%
Hsp70 activator: transcriptional activators of Hsp70 | activation, % at 10 µM | AID 1203 | hit rate 0.04% among 200,000 | HeLa Hsp70 promoter luciferase reporter, luminescence; scaled: vehicle 0, proteasome-inhibitor control 100%;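 active = activation above the mean across all tested compounds plus 3 SD, cutoff set per campaign, cut at about 5.5% in these data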
HSP90 refold inh: blocks HSP90-mediated luciferase refolding in reticulocyte lysate; Rabbit reticulocyte lysate, luciferase refolding luminescence, 3 h; hit rate 0.91% among 290,000; inhibition, % at 5.6 µM;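 active = inhibition above the screen-wide mean plus 3 SD, computed separately per campaign, cut at about 16% in these data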;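 also: inhibitors lower the luminescence because luciferase stays unfolded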
p-CIP stab down: p/CIP protein destabilization; hit rate 0.01% among 290,000; F442A p/CIP-EGFP cells, EGFP fluorescence, 16 h; decrease of EGFP signal, % at 10 µM;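 active = EGFP signal decrease of at least 30% at 10 µM or well 3 SD below plate mean, unless failing retest; inactive = the rest, including hits failing retest or dose response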
HSP90 inh confirm: HSP90 inhibition, confirmation assay | inhibition, % at 5.9 µM | AID 1846 | shares compounds with HSP90 refold inh | hit rate 64% among 2,300 | rabbit reticulocyte lysate, luciferase refolding luminescence, 3 h; in the data active = inhibition above about 18%
luciferase ctr: firefly luciferase inhibition, HSP90 counter-screen. inhibition, % at 5.9 µM. shares compounds with HSP90 refold inh. hit rate 48% among 2,300. purified native firefly luciferase, luminescence;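 active = inhibition above the mean inhibition of all tested sample wells plus 3 SD, cut at about 10% in these data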
Target sequence (P08659 whole entry, looked up): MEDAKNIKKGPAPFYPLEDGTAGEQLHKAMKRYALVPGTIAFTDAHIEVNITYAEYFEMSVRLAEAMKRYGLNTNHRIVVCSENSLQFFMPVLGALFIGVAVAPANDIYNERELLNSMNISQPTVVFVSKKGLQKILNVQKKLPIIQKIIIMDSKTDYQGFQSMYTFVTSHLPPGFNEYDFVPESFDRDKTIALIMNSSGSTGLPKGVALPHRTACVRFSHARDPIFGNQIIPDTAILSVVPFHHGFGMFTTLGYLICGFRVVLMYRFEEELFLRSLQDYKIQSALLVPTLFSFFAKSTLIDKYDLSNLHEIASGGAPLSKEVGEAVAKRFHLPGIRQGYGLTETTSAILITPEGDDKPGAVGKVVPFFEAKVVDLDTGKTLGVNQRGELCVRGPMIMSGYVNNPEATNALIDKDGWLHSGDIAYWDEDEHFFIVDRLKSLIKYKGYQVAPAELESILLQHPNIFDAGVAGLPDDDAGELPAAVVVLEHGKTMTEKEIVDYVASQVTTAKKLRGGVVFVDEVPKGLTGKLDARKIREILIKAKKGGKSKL
Numbers stand for hits; - = inactive; ? = inconclusive; . = no result shown; ! = a repeat was not active.

SMILES | HSF1 inhib | HSF1 activator | NALP1 yeast inh | Hsp70 activator | HSP90 refold inh | p-CIP stab down | HSP90 inh confirm | luciferase ctr
CCOC(=O)c1c(S(=O)(=O)NCC(=O)Nc2ccc(OC)cc2)c(C)n(C)c1C | - | - | - | . | - | - | . | .
Cc1ccc(NC(=O)c2sc(N)nc2-c2ccc([N+](=O)[O-])cc2)cc1C | - | - | - | . | - | - | . | .
Cc1cc(=O)n2nc(N3CCC(C(=O)NCC(C)c4ccccc4)CC3)sc2n1 (configuration not stated) | - | - | - | . | - | - | . | .
CN=c1scc(-c2ccc(F)cc2)n1/N=C/c1ccc(O)c(O)c1 | . | . | - | - | 20 | - | 42 | 19
c1ccc(OCCSc2nnc3sc4ccccc4n23)cc1 | - | - | - | - | 45 | - | 76 | 74
CC(=O)c1cnc(Oc2cc(Cl)ccc2Cl)nc1C | - | - | - | . | - | - | . | .
CC1=NN(c2ccc(C(=O)O)cc2)C(=O)/C1=C\c1ccc(OC(=O)c2cccs2)cc1 | - | - | - | - | 26.4 | - | - | 17.0
CCN(CC)c1ccc(SS(=O)(=O)O)cc1 | - | - | - | - | 25! | - | 69 | -
CC(=O)NC1C(=O)N=C(SCc2ccccc2)NC1=O (configuration not stated) | - | - | - | - | 49 | - | - | -
O=C(O)C1CCCCC1C(=O)Nc1ccc2c(c1)OCCO2 (configuration not stated) | -65 | - | - | - | 29 | - | - | -
COc1ccc([N+](=O)[O-])cc1N(CC(O)CN1C(=O)NC(C)(C)C1=O)S(=O)(=O)c1ccccc1 (configuration not stated) | - | - | - | . | - | - | . | .
O=C1CCC(C(=O)N2CCCCCC2)CN1CCc1ccc(Cl)cc1 (configuration not stated) | - | - | - | . | - | - | . | .
CC(=O)Nc1ccc(NC(=O)CN(C)S(=O)(=O)c2ccc3ccccc3c2)cc1 | - | - | - | . | - | - | . | .
CSc1ccc(/C=C/C(=O)Nc2ccccc2)cc1 | . | . | - | - | 23 | - | 71 | 67
COc1ccc(-c2[nH]ncc2CN(C)Cc2nonc2C)c(OC)c1 | - | - | - | - | - | - | . | .
CCOc1ccc(Br)cc1S(=O)(=O)Nc1ncn[nH]1 | - | - | - | . | - | - | . | .
CC(=O)c1sc(NC(=O)c2ccc(Cl)cc2)nc1C | - | - | . | . | 42 | - | 25 | -
CCc1ccc(N(CC(=O)NCc2ccco2)C(=O)CCC(=O)Nc2ccccn2)cc1 | - | - | - | . | - | - | . | .
c1csc(CNc2ccc3c(c2)OCCO3)c1 | . | . | . | - | 31.1 | - | 21.5 | 14.9
O=C(c1cccc(C(F)(F)F)c1)C1CCCN(C(=O)CCc2cnccn2)C1 (configuration not stated) | - | - | - | - | - | - | . | .
COc1ccc2c(c1)c(/C=N/Nc1ccc(C(=O)O)cc1)c(C)n2C | - | - | . | . | 30.4 | - | 41.1 | 34.6
CCOC(=O)CNC(=S)N(Cc1ccccc1)Cc1cccnc1 | - | - | - | - | - | - | . | .
O=C(NCc1ccc(Cl)cc1)c1ccc(OCC2CCCO2)cc1 (configuration not stated) | - | - | - | - | - | - | . | .
CC(C)(C)c1ccc(OCCNCc2ccccc2)cc1 | - | - | - | . | - | - | . | .
Cn1c(CNS(=O)(=O)c2ccc(Cl)cc2)cc(=O)n(C)c1=O | - | - | - | . | - | - | . | .
SMILES | HSF1 inhib | HSF1 activator | NALP1 yeast inh | Hsp70 activator | HSP90 refold inh | p-CIP stab down | HSP90 inh confirm | luciferase ctr
Cc1ccc(N=C2NC(=O)/C(=C/c3cccn3C)S2)cc1 | - | - | - | . | - | - | . | .
O=C(/C=C/c1ccccc1)Nc1ccc2c(c1)OCCO2 | - | - | - | - | 32 | - | 51 | 48
CN(C)S(=O)(=O)c1ccc(C(=O)N2CC(=O)Nc3ccc(F)cc3C2c2ccc(F)cc2)cc1 (configuration not stated) | - | - | - | . | - | - | . | .
CC(Oc1ccc(Br)cc1)C(=O)Nc1nnc(C2CC2)s1 (configuration not stated) | - | - | . | . | . | . | . | .
CCn1ccc(C(=O)Nc2ccc3c(c2)CCC3)n1 | - | - | - | . | 19 | - | 30 | 15
Cc1ccccc1C(=O)Nc1ccc2c(c1)OCCO2 | - | - | - | . | 43 | - | 45 | 34
O=C(O)c1cc([N+](=O)[O-])cc2c1C=Cc1ccccc1O2 | - | - | - | . | - | - | . | .
